Screens deposited in PubChem BioAssay by National Center for Advancing Translational Sciences (NCATS).
12-LOX inh: blocks human arachidonate 12S-lipoxygenase | AID 1671190 | purified 12hLO, xylenol orange hydroperoxide absorbance | Potency, µM (series often up to 108 µM), hits mostly inhibitors | hit rate 1.1% among 580,000
Target sequence (P18054 whole entry, looked up): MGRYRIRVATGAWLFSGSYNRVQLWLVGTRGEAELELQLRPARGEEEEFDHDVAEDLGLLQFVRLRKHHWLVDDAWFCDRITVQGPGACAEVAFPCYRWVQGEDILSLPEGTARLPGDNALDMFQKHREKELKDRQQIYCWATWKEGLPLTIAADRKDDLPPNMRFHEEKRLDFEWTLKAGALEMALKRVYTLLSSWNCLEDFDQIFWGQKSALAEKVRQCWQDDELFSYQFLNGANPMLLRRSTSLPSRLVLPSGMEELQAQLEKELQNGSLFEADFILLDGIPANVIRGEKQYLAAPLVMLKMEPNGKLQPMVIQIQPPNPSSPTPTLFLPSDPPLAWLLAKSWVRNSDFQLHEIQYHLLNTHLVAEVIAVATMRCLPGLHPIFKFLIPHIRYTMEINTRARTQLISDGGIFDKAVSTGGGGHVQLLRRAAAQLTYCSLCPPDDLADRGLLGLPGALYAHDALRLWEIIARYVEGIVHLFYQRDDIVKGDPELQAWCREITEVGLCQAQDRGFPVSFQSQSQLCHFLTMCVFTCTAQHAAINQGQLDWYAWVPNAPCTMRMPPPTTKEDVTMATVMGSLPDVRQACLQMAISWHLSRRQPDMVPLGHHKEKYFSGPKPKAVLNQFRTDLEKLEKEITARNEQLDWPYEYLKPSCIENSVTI
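Purified human 12hLO at 150 nM in 25 mM Hepes, 0.01% Triton X-100, pH 7.0, preincubated 15 min at room temperature with compound. Reaction started with 40 uM arachidonic acid, 30 min at room temperature. Hydroperoxide measured by Fe-xylenol orange, 573/405 nm absorbance ratio.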
IL1B secr inh: inhibitors of inflammasome signaling (IL-1 beta secretion) | THP-1 LPS/ATP IL-1B secretion, AlphaLISA, 16 h; hits give low values | activity change, % at 57.5 µM | hit rate 4.7% among 360,000 | AID 743279; in the data active means activity change below about -50%; inconclusive means mostly about -30% to -49%
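THP-1 cells pretreated 1 hr with compounds (up to 57.5 uM final), then stimulated with LPS (250 ng/mL final) plus ATP (1.25 mM final); secreted IL-1B measured by AlphaLISA after 16 hr, decreased signal indicating inhibition.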
DT40 TDP1 CPT: DT40-hTDP1 cell growth loss with CPT | hit rate 12% among 420,000 | Potency, µM (top dose mostly 46.2 µM), actives largely listed as inhibitors | chicken DT40 Tdp1-/-;hTDP1 cells + 20 nM CPT, ATP luminescence, 48 h; further: nearly all actives have a fitted effect of over 55% in size
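Chicken DT40 Tdp1-/- cells complemented with human TDP1, 400 cells/well, exposed to compounds plus 20 nM camptothecin for at least 48 h at 37 C; viability read as ATP content by CellTiter-Glo luminescence.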
HT1080 IDH1KD tx: HT-1080 IDH1 knockdown cell toxicity (counter line); HT-1080 IDH1 knockdown viability, ATP luminescence, 48 h; Potency, µM (series often up to 46.1 µM), hits mostly cytotoxic; hit rate 2% among 360,000; AID 686971
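Assay cells: HT-1080 with IDH1 knockdown, 750 per well, RPMI/5% FBS. Exposure: 48 h at 37 °C following 2 h pre-incubation. Read: CellTiter-Glo luminescence; fitted concentration-response, curve class assigned.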
DT40 TDP1 no CPT: qHTS for Inhibitors of human tyrosyl-DNA phosphodiesterase 1 (TDP1): qHTS in cells in absence of CPT. DT40 Tdp1-/- hTDP1 cells, no CPT, ATP luminescence, 48 h. Potency, µM (top dose mostly 46.2 µM), hits mostly inhibitors. hit rate 15% among 420,000; further: nearly all actives have a fitted effect of over 55% in size
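Chicken DT40 Tdp1-/- cells complemented with human TDP1, screened without camptothecin (DMSO vehicle only), 400 cells/well. Compounds pin-transferred, cells incubated at 37 °C for at least 48 hr. Growth read as ATP-dependent luminescence (CellTiter-Glo, 30 min at RT).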
HT1080-NT tox: kills 2HG-producing HT-1080-NT fibrosarcoma cells; hit rate 1.6% among 360,000; HT-1080-NT fibrosarcoma viability, CellTiter-Glo ATP luminescence, 48 h; Potency, µM (doses to about 46.1 µM), hits mostly cytotoxic;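 further: NT is the 2HG producing partner of a matched IDH1 knockdown line; nearly all actives have a fitted effect of over 55% in size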
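Read-out is CellTiter-Glo luminescence after 10 minutes at room temperature, following 48 hours' compound treatment of HT-1080-NT cells (750 cells/well, RPMI, 5% FBS, 37 degrees C).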
A number is an active result; n = inactive; u = inconclusive; x = no result shown; [ ] = remark or other dose. The sample as a whole holds a higher share of hits than the screen did. Unless noted, the call rests on the fitted dose curve; in most records, active means well fitted curve in the direction sought with a large enough effect; inconclusive means small, poorly fitted or top-dose-only effect, or another doubt; inactive means no such curve, though single readings can be large; an effect the other way counts as inactive or inconclusive.

SMILES | 12-LOX inh | IL1B secr inh | DT40 TDP1 CPT | HT1080 IDH1KD tx | DT40 TDP1 no CPT | HT1080-NT tox
COCCn1cnnc1SC(C)c1ccccc1Cl (centres undefined) | n | x | x | x | x | x
CSCC(=O)N1CCCC(CCc2cccc(F)c2)C1 (centres undefined) | n | x | x | x | x | x
COc1ccc(S(=O)(=O)N2CC=C(c3ccccc3)CC2)cc1OC | n | n | u | n | 23µM | n
Cc1ccc(OCCNS(=O)(=O)c2ccc(N3CCCC3=O)cc2)cc1C | n | n | 6.5µM | n | 6.5µM | u
COc1ccc(N=c2nc(-c3ccccc3)n(-c3ccc(C)cc3)s2)cc1 | x | x | 4.47µM | x | 3.16µM | x
CN(Cc1ccccc1)C(=S)NC(=O)c1cccs1 | n | n | u | n | u | n
CC(C)(C)C(=O)NCCc1nc2ccccc2n1CCCCOc1ccccc1 | n | x | u | x | 16.4µM | x
CSc1nc2cc(Oc3cccc(Cl)c3Cl)c(Cl)cc2[nH]1 | n | n | u | u | u | 9.2µM
CCNC(=O)c1cc(-c2ccc(Cl)cc2)nc2ccccc12 | n | x | x | x | x | x
CCOc1cc(C2C(C(=O)c3ccc(C)o3)=C(O)C(=O)N2CCc2ccccc2)ccc1O (centres undefined) | 8.9µM | n | n | n | n | n
N#CCNC1CC(=O)N(c2ccc(F)cc2)C1=O (centres undefined) | n | n | 4.6µM | n | u | n
c1ccc(O[C@H]2COCCN(Cc3cccc4c3OCO4)C2)cc1 | n | x | x | x | x | x
CCc1c(C)nc(N2CCN(c3ccccc3F)CC2)[nH]c1=O | n | n | u | n | 23µM | n
COc1ccc(-c2cc3c(nn2)-c2ccccc2C3=O)cc1 | n | n | 26µM | n | 16µM | n
Cc1cc(C)nc(NC(=O)C(c2ccccc2)c2ccccc2)c1 | n | n | u | n | 15µM | n
COc1ccc2c(CNCCc3ccco3)c(C(=O)O)n(Cc3ccccc3)c2c1 | n | x | n | x | u | x
O=C(NCC1CCCO1)c1cnc2c(c1)N(Cc1ccccc1)CCC2 (centres undefined) | n | x | x | x | x | x
CC[C@H]1CN(S(=O)(=O)c2ccccc2)CC[C@H]1CC(=O)NCCOC | n | x | x | x | x | x
Cc1noc(NS(=O)(=O)c2ccc(NC(=O)CSc3nnc4c(n3)[nH]c3ccccc34)cc2)c1C | n | n | n | n | n | n
CCc1nc2c(NC(=O)NCc3ccc(OC)cc3)cccn2n1 | n | x | x | x | x | x
Cc1cc(N)n2nc(C)c(-c3ccc(Cl)cc3)c2n1 | n | n | u | u | u | u
O=C(Nc1ccc(F)c(Cl)c1)c1cc(S(=O)(=O)N2CCc3ccccc3C2)ccc1F | n | x | u | x | u | x
CCOc1cc2c(cc1NC(=O)c1ccc(SC)cc1OC)OC(C)C2 (centres undefined) | n | x | x | x | x | x
Cc1ccc(C(=O)c2c(NC(=O)CSc3nnc(N)s3)sc3c2CCCC3)cc1 | u | -72 | u | n | u | n
CCn1cc(C(=O)N2CC(=O)N(CCc3ccccc3)CC(OCc3cccc(OC)c3)C2)cn1 (centres undefined) | n | x | x | x | x | x
SMILES | 12-LOX inh | IL1B secr inh | DT40 TDP1 CPT | HT1080 IDH1KD tx | DT40 TDP1 no CPT | HT1080-NT tox
CN(c1ccccc1)S(=O)(=O)c1cc(C(=O)OCC(=O)c2c(N)n(C)c(=O)n(C)c2=O)ccc1Cl | n | n | 25.9µM | n | u | n
CC1(c2ccccc2)CC(C)(C)N(C(=O)c2ccccc2Cl)c2ccccc21 (centres undefined) | n | x | 6.5µM | x | 5.2µM | x
CCOc1ccc(OCCCC(=O)Nc2cc(S(=O)(=O)N3CCOCC3)ccc2N2CCOCC2)cc1 | u | n | u | n | n | n[9.24 µM]
O=[N+]([O-])c1ccc(Nc2nc(NC3CCCCC3)nc(N3CCCC3)n2)cc1 | u | n | 26µM | n | 23µM | n
Cc1ccc(CNS(=O)(=O)c2ccc(CCC(=O)O)cc2)cc1 | n | x | x | x | x | x
O=C(Cc1ccc(F)cc1)N1CCN(c2cc(C(F)(F)F)ncn2)CC1 | n | x | x | x | x | x
Cc1ccc(NC(=O)COC(=O)c2ccc(-n3nc(C)cc3C)cc2)c(F)c1 | n | n | n | n | n | n
CCOc1ccc(S(=O)(=O)Nc2ccc3c(c2)CCCN3S(=O)(=O)c2ccc(C)cc2)cc1 | u | x | u | x | 18.4µM | x
C/C(=N\NC(=S)Nc1cc(S(=O)(=O)N2CCOCC2)ccc1Cl)c1ccccc1F | u | n | 3.3µM | u | 2.3µM | n
CC(=O)N1c2ccc(S(=O)(=O)NCCc3ccc(Cl)cc3)cc2CC1C (centres undefined) | n | n | u | n | u | n
COCCN(CCOC)CC(O)COC(c1ccccc1)c1ccccc1 (centres undefined) | x | n | n | n | 15µM | n
O=C(CNc1cccc(S(=O)(=O)N2CCCCC2)c1)Nc1ccc(C(F)(F)F)cc1 | u | n | u | n | u | n
COc1ccccc1N1CCN(c2ncc3c(n2)CCCC3=O)CC1 | n | x | x | x | x | x
CC(=O)C1=C(c2cccc([N+](=O)[O-])c2)N(C(C)=O)n2c(C)nnc2S1 | n | -97.6 | 4.61µM | u | 1.84µM | u
Cc1cc2nc(C)n(CCOc3ccccc3)c2cc1C | n | x | x | x | x | x
COc1ccc(CN2CCN(Cc3ccccc3C(F)(F)F)CC2)c(OC)c1 | u | n | u | u | 16.4µM | u
Cc1ccccc1OCC(=O)N(Cc1ccco1)c1c(N)n(Cc2ccccc2)c(=O)[nH]c1=O | n | n | n | n | n | n
CC(C)NC(=O)COc1ccc(OCc2ccccc2)cc1 | n | n | u | n | 29.1µM | n
CC(C)(C)OC(=O)N1CCC(NC(=O)c2[nH]cnc2C(=O)Nc2ccc(Br)cc2F)CC1 | n | n | 21µM | n | 18µM | n
N/C(=N\O)c1ccc(N2CCN(c3ncccc3C(F)(F)F)CC2)nc1 | n | n | u | n | 18.4µM | n
CC(=O)Nc1ccc(NC(=S)NC(=O)c2ccc([N+](=O)[O-])cc2)cc1 | n | n | n | n | n | n
COc1ccc(C(=O)CC(=O)C(=O)Nc2c(C)cccc2C)cc1 | u | n | 21µM | n | 9.2µM | n
CCOC(=O)c1ccc(NC(=O)COc2ccc(CNCCO)cc2OCC)cc1 | n | -102 | n | u | n | u
O=C(CN1CCCCCC1)NC(c1ccccc1)c1ccccc1 | u | n | n | n | u | n
N#Cc1c(C#N)c(SSc2c(C#N)c(C#N)c(N)n2-c2ccccc2)n(-c2ccccc2)c1N | 0.35µM | n | 4.6µM | n | 4.6µM | n
Cc1cc(Cl)ccc1OCC(=O)NCCOc1nc(N2CCCCC2)nc(N2CCOCC2)n1 | n | n | 7.3µM | n | 6.5µM | n
S=C(NCc1ccccn1)Nc1ccc(Cl)c(Cl)c1 | u | -63 | 16µM | n | u | n
CC1=C(c2ccc(C)c(C)c2)S(=O)(=O)N=C1N1CCN(c2cccc(C)c2)C(C)C1 (centres undefined) | n | x | 18µM | x | 10µM | x
